# In all, about 2,100 compounds went through this assay and about 650 (31%) were called active. Another 16% or so got no clear call; they are omitted. The call rests on the fitted dose curve; in most records, active means well fitted inhibition curve with a large enough effect; inconclusive means small, poorly fitted or top-dose-only effect; inactive means flat fitted curve, though single readings scatter. The list shows a part of the results. Entries that show only a call come without a potency.
# Assay: qHTS for inhibitors of Vif-A3G interactions: Cherry picks; further: nearly all actives have a fitted effect of over 80% in size
# Settings: HeLa A3G-eYFP + Vif (tagged APOBEC3G with the HIV-1 protein that degrades it), 24 h; Potency: eYFP fluorescence increase; series mostly up to 36.9 µM
# Summary of the method: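 Cherry-picked compounds tested at several concentrations on A3G-eYFP/Vif HeLa cells for 24 hours; loss of Vif-driven degradation read as eYFP fluorescence by cytometric plate imaging, 488 nm excitation, 500-530 nm emission.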
# Potency means the concentration at half of the fitted maximal effect.
row,Compound,Potency
1,CCOC(=O)c1ccc(NC(=S)Nc2cccc(C)n2)cc1,inactive
2,Cc1coc(NC(=O)CSc2nc(-c3ccncc3)cc(C(F)(F)F)c2C#N)n1,14.6 µM (active)
3,C=CCOc1c(Cl)cc(C(=S)N2CCCC2)cc1OCC,inactive
4,COc1cc(/C=C(\C#N)c2nc3ccc(C)cc3[nH]2)ccc1OC(C)C,20.6 µM (active)
5,COc1cccc(C(=O)N/N=C/C(Br)=C/c2ccccc2)c1,inactive
6,NC(=O)C1CCN(c2nc3ccccc3nc2NS(=O)(=O)c2ccc(Br)cc2)CC1,inactive
7,CO/N=C/c1ccc(OC)c(Oc2nc(OC)cc(OC)n2)c1,inactive
8,COc1cccc(C2=CC(c3cccs3)n3nnnc3N2)c1 (centres undefined),inactive
9,Cc1ccccc1/C=C\c1nc2ccccc2c(=O)[nH]1,inactive
10,O=C(NC(=S)Nc1ccc(-c2ccccc2)cc1)c1ccccc1,inactive
11,COc1cc(C(=O)N2CC(=O)Nc3ccccc32)cc(OC)c1OC,inactive
12,Cc1cccc(-c2noc(-c3ccc(NCc4ccco4)c([N+](=O)[O-])c3)n2)c1,16.4 µM (active)
13,N#CC(C(=S)Nc1ccccc1)c1nc2ccccc2[nH]1 (centres undefined),inactive
14,O=C(CSc1nc2ccccc2s1)c1cc2ccccc2o1,inactive
15,O=C(N=c1ccn(-c2nc3ccccc3nc2NS(=O)(=O)c2ccc(Cl)cc2)cc1)c1cccs1,16.4 µM (active)
16,Cc1ccccc1C1CC(c2cccs2)=NN1S(C)(=O)=O (centres undefined),inactive
17,Cc1ccc2[nH]c3c(c2c1)CN(C(=O)CN1CC(C)OC(C)C1)CC3 (centres undefined),inactive
18,Cn1nnnc1SCCNCc1cc(Br)ccc1OCc1ccccc1Cl,inactive
19,O=C(Nc1nc(-c2ccccn2)cs1)C1CCCC1,inactive
20,Cc1nc2c3cc(F)ccc3n(Cc3ccccc3)c2s1,inactive
21,COC(=O)C1C2CC3c4[nH]c5cc(OC)ccc5c4CCN3CC2CC(OC(=O)CC(C)=O)C1OC (centres undefined),18.4 µM (active)
22,CC(C)CCNC(=O)c1ccc2c(c1)NC(=O)C(CS(=O)(=O)Cc1cccc(Br)c1)N2 (centres undefined),inactive
23,CCN1/C(=C/c2cccc[n+]2C)Sc2ccc(OC)cc21,16.4 µM (active)
24,COC(=O)Cn1c(C)c(/C=C/c2cc[n+](C)cc2)c2ccccc21,13 µM (active)
25,CC(=O)N1CCc2nc3sc(C(=O)c4ccc(F)cc4)c(N)c3c(C(F)(F)F)c2C1,18.4 µM (active)
26,Cc1cccc2cc3c(N)c(C(=O)N4CCc5ccccc54)sc3nc12,8.2 µM (active)

row,Compound,Potency
1,COc1ccc(N/C=C/c2nc(SC)nnc2C)cc1,inactive
2,COc1cc(/C=C(\C#N)c2nc3ccccc3s2)ccc1OCC(=O)Nc1ccccc1,17.7 µM (active)
3,CCN(CC)c1ccc(/C=N/NC(=O)c2ccco2)c(O)c1,inactive
4,CSc1ccc(/C=N/NC(=O)c2ccccc2Cl)cc1,inactive
5,CCCSc1nnc(N2C(=O)C(O)=C(C(=O)c3ccco3)C2c2ccccc2F)s1 (centres undefined),inactive
6,Oc1sc(C=Nc2ccc(F)cc2)c2ccccc12,2.91 µM (active)
7,Cc1cc2nc3s/c(=C/c4ccc(-c5ccccc5C(=O)O)o4)c(=O)n3c2cc1C,20.6 µM (active)
8,Cc1ccc(CNC(=O)C2CC(c3cc(C(F)(F)F)cc(C(F)(F)F)c3)=NO2)o1 (centres undefined),inactive
9,COc1ccccc1-c1cc(NC=O)c2ncc(-c3cccc(C(=O)N(C)C)c3)n2c1,inactive
10,COc1cccc(N2CC(O)=C(c3nc4ccccc4s3)C2=N)c1,inactive
11,COc1ccccc1C1c2ccc3ccccc3c2Oc2ncn(CCN(C)C)c(=N)c21 (centres undefined),inactive
12,N#C/C(=C\c1ccc(N2CCOCC2)o1)C(=O)NCCc1ccccc1,23.1 µM (active)
13,Nc1nc2n[nH]nc2c(=O)[nH]1,inactive
14,COc1ccc2nc(SCC(=O)Nc3ccc4sc(C)nc4c3)c(C#N)cc2c1,20.6 µM (active)
15,CCN(CC)c1ccc(NC(=O)c2ccc(=O)[nH]c2)cc1S(=O)(=O)Nc1ccccc1OC,inactive
16,COc1ccc2c(c1)c(C(=O)N/N=C/c1ccc(Cl)cc1)c(C)n2C,inactive
17,CCOC(=O)c1c(NC(=O)c2ccc(S(=O)(=O)N3CCC(C)CC3)cc2)sc2c1CCN(C)C2,18.4 µM (active)
18,C=CCN1C=CC(=CC=C(C#N)C#N)C=C1,14 µM (active)
19,COc1cc(/C=C2/SC(=S)N(CCC(=O)Nc3ccccc3)C2=O)cc(OC)c1OC,18.4 µM (active)
20,CCOc1ccc(CN2C(=O)c3ccccc3Sc3ccc(C(=O)O)cc32)cc1,inactive
21,COc1ccccc1OCC(=O)NNC(=O)Nc1ccc(Cl)cc1,inactive
22,CCCCN(CCCC)c1ccc(/C=C/c2ccnc3ccccc23)cc1,16.4 µM (active)
23,CN(C)c1ccc(/C=C/c2ccnc3ccc(-c4ccccc4)cc23)cc1,18.4 µM (active)
24,COc1ccc2nc(NC(=S)NC(=O)c3ccco3)sc2c1,inactive
25,O=C(N/N=C/C=C/c1ccco1)c1ccncc1,inactive
26,Cc1ccc2oc(/N=C(\N)NC(=O)C(C)(C)C)nc2c1,inactive

row,Compound,Potency
1,Cc1ccc2nc(SCC(=O)Nc3ccc4sc(C)nc4c3)c(C#N)cc2c1,18.4 µM (active)
2,CCOC(=O)c1csc(NC(=O)c2cc(-c3ccccn3)nc3ccccc23)n1,inactive
3,CCc1ccc(/C=N/NC(=O)c2cc(-c3ccncc3)nc3ccccc23)s1,inactive
4,Cc1ccc2nc(/C(C#N)=C/c3ccc(-c4ccc(C(=O)OC(C)C)cc4)o3)[nH]c2c1,6.51 µM (active)
5,Cc1ccc(-c2cc(NC=O)c3ncc(-c4cnn(C)c4)n3c2)cc1,inactive
6,O=C(Cc1cc2ccccc2o1)NCc1ccc(F)cc1,inactive
7,O=C(NCc1ccccc1C(F)(F)F)c1cccc2c1C(=O)c1ccc(N3CCC(N4CCCCC4)CC3)cc1S2(=O)=O,20.6 µM (active)
8,O=C1CSC(=S)N1Cc1cccnc1,16.4 µM (active)
9,C/C(=N\NC(N)=S)C12CC3CC(CC(C3)C1)C2,inactive
10,N#C/C(=C\c1cccnc1)c1nc2ccccc2[nH]1,inactive
11,O=C(N/N=C/c1ccc(Cl)cc1)c1cc(-c2cccnc2)nc2ccccc12,inactive
12,O=C(CSc1ccccc1)Nc1nc2ccccc2[nH]1,inactive
13,O=c1[nH]c2ccccc2n2c(C(F)(F)F)nnc12,16.4 µM (active)
14,CCOC(=O)c1ccc(NC(=O)CSc2nc(-c3cccs3)cc(C(F)(F)F)c2C#N)cc1,20.6 µM (active)
15,Cc1cc2nc3c(=O)n(C4CCCCC4)c(=O)[nH]c3nc2cc1N,16.4 µM (active)
16,COc1ccc(NC(=S)Nc2ncccc2C)c(OC)c1,inactive
17,N#Cc1c(-c2ccccc2)c(-c2ccccc2)nn(CC(=O)NNC(=O)Nc2ccccc2)c1=O,inactive
18,CC(=O)Nc1cccc(-c2ccnc3c2CC(C(=O)Nc2ccc4c(c2)OCO4)O3)c1 (centres undefined),inactive
19,CCN(CC)c1ccc2cc(-c3nnc(-c4cccc(Cl)c4)o3)c(=O)oc2c1,1.3 µM (active)
20,Cc1c(NC(=O)c2csc3c2CCCC3)c(=O)n(-c2ccccc2)n1C,inactive
21,Cc1ccc(/C=N/NC(=O)c2nc3nc(C)cc(C)n3n2)cc1,inactive
22,Nc1ccccc1C=C1Cc2ccccc2C1=O,16.4 µM (active)
23,Nc1nonc1-c1nc2ccccc2n1Cc1ccc(F)cc1,inactive
24,COc1cc(C=C2CCCC(=Cc3ccc(OCC4CO4)c(OC)c3)C2=O)ccc1OCC1CO1 (centres undefined),inactive
25,COc1cc(OC)cc(C(=O)N2CC(=O)Nc3ccccc32)c1,inactive
26,Cc1cc(/C=C2\SC(=Nc3ccccc3)NC2=O)c(C)n1-c1ccc(S(N)(=O)=O)cc1,inactive

row,Compound,Potency
1,COc1ccc(-n2c(O)c(/C=N/NS(=O)(=O)c3cccc([N+](=O)[O-])c3)c3ccccc3c2=O)cc1OC,15.8 µM (active)
2,COc1nc(-c2ccccc2)cc(-c2ccc3c(c2)OCO3)c1C#N,inactive
3,C(=C\c1c[nH]c2ccccc12)/c1ccc2ccccc2n1,18.4 µM (active)
4,CC(=O)c1cccc(-c2ccnc3c2CC(C(=O)NCC2CCOCC2)O3)c1 (centres undefined),inactive
5,OCC[n+]1ccc(/C=C/c2c[nH]c3ccccc23)cc1,10.3 µM (active)
6,C=C(C)CNC(=S)NNC(=O)c1ccco1,inactive
7,O=C(NCCN1C(=O)S/C(=C\c2ccc(OC(F)F)cc2)C1=O)c1cnccn1,inactive
8,N#CC1=C(N)C(C#N)(C#N)[C@H](c2ccoc2)[C@H]2CN(Cc3ccccc3)CC=C12,inactive
9,COc1cccc(N2CC(O)=C(c3nc4ccccc4c(=O)[nH]3)C2=N)c1,inactive
10,O=C(Nc1ncccn1)c1ccc([N+](=O)[O-])o1,inactive
11,COc1ccc(S(=O)(=O)NCc2ccccn2)cc1NC(=O)c1ccc(C)cc1,inactive
12,N#Cc1c(NC(=O)c2ccc([N+](=O)[O-])o2)sc2c1CCC2,inactive
13,COc1ccc(OC)c2sc(NC(=O)CCS(=O)(=O)c3ccccc3)nc12,inactive
14,O=[N+]([O-])c1ccc(/C=N/Nc2ccc3ccccc3c2)o1,4.44 µM (active)
15,CCOC(=S)SCC(=O)N1CCc2cc(OC)ccc2C1C1C(=O)CCCC1=O (centres undefined),inactive
16,COc1ccc(OC)c(NC(=O)Cn2cnc3onc(-c4ccc(Cl)cc4)c3c2=O)c1,inactive
17,COc1cc(OC)cc(C(=O)Nc2ccccc2C(=O)NC2CC2)c1,inactive
18,COc1ccc(N/C=C/C(=O)c2cc(OC)c(OC)c(OC)c2)cc1,inactive
19,CC1CCN(c2ccc3c(c2)S(=O)(=O)c2cccc(C(=O)NCc4cccc(F)c4)c2C3=O)CC1,14 µM (active)
20,COc1ccc(N2C(=O)NC3CC2(C)Oc2ccccc23)cc1OC (centres undefined),inactive
21,Cc1cccc2[nH]cc(/C=C3/C=Nc4ccccc43)c12,18.4 µM (active)
22,COc1cc(N(C)C)c(OC)cc1/C=C/c1ccnc2ccccc12,20.6 µM (active)
23,Cc1cccc(Nc2nnc(SC/C(O)=C(\C#N)c3nc4ccccc4[nH]3)s2)c1,inactive
24,CCOC(=O)c1ccc(/C=C2/C=C(c3ccccc3)N(c3ccc(Cl)c(C(=O)O)c3)C2=O)cc1,20.6 µM (active)
25,O=S(=O)(Nc1nc2ccccc2nc1N1CCN(c2ccccn2)CC1)c1ccc(Cl)cc1,23.1 µM (active)
26,Cc1cc(/C=C/c2ccnc3ccccc23)ccc1N,18.4 µM (active)
